# Rows were chosen to be rich in hits. Some 8.7% of all compounds tested hit in one or more screens of this group.
# Sfp inh – inhibitors of Bacillus subtilis Sfp phosphopantetheinyl transferase | AID 1490 | hit rate 3.5% among 310,000 | Biochemical Sfp PPTase activity, qHTS | Potency, µM, for inactives: largest response in the series, negative = inhibition, hits mostly inhibitors | Q9F4F7;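 note: the enzyme is Sfp with the accession as filed and its product quenches rhodamine fluorescence; 0% = enzyme reaction without inhibitor and -100% = no enzyme wells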
#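 Reaction rates are the 30-min fluorescence difference (ex 525, em 598 nm) in wells containing 15 nM Sfp, 5 uM rhodamine-CoA and 12.5 uM BHQ-2-YbbR at pH 7.6 with 10 mM MgCl2.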
# ALOX12 inh – ALOX12 (human) lipoxygenase inhibition | P18054 | purified 12hLO, xylenol orange hydroperoxide absorbance | Potency, µM (highest dose often 108 µM), for the others: at the highest dose activity change, negative = inhibition, most hits filed as inhibitors | hit rate 1.1% among 580,000 | AID 1671190; note: % is set by controls: 0 for no effect and ±100 for the full control effect
#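 Hydroperoxide product was detected by ferrous iron/xylenol orange as the 573 to 405 nm absorbance ratio. Arachidonic acid at 40 uM (final) was turned over for 30 min at room temperature by 150 nM human 12hLO, pH 7.0 Hepes buffer, after 15 min compound preincubation.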
# G9a block – blocks human histone lysine methyltransferase G9a. Potency, µM (highest dose often 102 µM), for inactives: top-dose activity, negative = inhibition, hits mostly inhibitors. G9a H3K9 monomethylation, AlphaScreen, 2 h. hit rate 8.8% among 350,000; note: % is set by controls: 0 for no effect and ±100 for the full control effect; nearly all actives have a fitted effect of over 75% in size
#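 Enzyme 20 nM + cpd, 15 min RT; add b-H3K9 pep 500 nM / SAM 20 uM; 2 h RT; anti-H3K9me1 Ab 0.5 ug/mL + SA donor / anti-rabbit acceptor beads 20 ug/mL each, 10 min; AlphaScreen read.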
# BAZ2B inh – BAZ2B (human) inhibition. Q9UIF8. AlphaScreen BAZ2B-H3K14Ac peptide displacement. Potency, µM (series often up to 114 µM), for the others: top-dose activity change, negative = inhibition, most hits filed as inhibitors. hit rate 4.4% among 360,000; note: % is set by controls: 0 for no effect and ±100 for the full control effect; nearly all actives have a fitted effect of over 60% in size
# Target sequence (Q9UIF8 whole entry, looked up): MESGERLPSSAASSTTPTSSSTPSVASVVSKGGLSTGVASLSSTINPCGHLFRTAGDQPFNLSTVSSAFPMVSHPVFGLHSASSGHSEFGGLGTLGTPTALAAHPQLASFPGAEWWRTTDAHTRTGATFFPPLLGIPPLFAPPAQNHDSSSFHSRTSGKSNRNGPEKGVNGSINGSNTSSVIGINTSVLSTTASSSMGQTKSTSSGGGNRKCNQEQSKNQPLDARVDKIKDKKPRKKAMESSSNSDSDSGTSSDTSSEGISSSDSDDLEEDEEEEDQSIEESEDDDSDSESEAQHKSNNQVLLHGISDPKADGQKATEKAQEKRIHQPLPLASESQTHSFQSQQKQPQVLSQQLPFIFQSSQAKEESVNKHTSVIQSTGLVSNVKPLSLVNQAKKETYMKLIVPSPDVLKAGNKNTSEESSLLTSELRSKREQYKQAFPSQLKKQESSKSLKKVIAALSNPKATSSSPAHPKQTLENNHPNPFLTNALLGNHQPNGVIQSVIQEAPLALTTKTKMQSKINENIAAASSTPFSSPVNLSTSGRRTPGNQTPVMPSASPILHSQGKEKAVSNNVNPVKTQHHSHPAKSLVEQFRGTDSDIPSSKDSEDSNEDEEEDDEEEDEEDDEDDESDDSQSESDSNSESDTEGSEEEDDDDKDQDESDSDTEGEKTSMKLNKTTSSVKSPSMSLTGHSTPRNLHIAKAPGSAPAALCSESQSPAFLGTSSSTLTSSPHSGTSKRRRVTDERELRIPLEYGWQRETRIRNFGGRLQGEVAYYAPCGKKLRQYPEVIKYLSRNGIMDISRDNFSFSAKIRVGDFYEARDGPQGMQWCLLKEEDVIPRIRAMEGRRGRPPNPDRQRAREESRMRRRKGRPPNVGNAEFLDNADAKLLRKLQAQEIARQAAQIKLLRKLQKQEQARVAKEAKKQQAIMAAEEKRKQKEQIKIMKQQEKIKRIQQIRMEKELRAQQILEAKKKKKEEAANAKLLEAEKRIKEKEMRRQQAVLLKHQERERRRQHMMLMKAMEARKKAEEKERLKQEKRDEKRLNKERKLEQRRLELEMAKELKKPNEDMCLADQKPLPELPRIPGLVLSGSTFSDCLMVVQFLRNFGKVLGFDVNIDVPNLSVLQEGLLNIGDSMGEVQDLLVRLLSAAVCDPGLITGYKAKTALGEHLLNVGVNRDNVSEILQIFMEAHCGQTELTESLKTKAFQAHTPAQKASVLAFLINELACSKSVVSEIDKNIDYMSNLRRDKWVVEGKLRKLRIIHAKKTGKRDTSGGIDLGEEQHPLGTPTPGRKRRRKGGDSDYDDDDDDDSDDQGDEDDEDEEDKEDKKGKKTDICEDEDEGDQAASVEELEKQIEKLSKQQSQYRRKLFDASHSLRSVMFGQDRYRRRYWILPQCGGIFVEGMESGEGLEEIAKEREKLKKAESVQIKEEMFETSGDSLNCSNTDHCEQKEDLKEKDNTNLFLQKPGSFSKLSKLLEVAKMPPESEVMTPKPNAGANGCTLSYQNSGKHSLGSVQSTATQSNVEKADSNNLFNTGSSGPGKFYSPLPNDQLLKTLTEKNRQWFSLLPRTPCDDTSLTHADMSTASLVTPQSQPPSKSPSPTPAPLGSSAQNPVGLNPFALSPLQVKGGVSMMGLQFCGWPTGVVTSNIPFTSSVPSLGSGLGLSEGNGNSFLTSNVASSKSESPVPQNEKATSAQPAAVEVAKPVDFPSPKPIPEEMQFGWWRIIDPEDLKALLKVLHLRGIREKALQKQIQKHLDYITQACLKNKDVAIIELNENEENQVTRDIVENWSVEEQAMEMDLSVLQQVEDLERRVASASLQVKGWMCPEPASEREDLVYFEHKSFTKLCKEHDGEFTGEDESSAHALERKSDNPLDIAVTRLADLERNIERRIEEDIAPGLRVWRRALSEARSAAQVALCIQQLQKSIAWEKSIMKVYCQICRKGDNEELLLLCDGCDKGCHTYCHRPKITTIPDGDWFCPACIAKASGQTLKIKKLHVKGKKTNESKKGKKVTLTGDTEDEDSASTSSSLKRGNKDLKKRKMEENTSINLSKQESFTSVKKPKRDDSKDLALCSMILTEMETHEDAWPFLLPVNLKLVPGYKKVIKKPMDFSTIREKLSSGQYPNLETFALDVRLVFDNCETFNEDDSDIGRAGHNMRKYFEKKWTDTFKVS
#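 AlphaScreen displacement of biotin-H3(5-23)K14Ac peptide (50 nM final) from BAZ2B (50 nM final) in PBS pH 7.4, 0.01% Tween-20; complex preformed 30 min RT, then compounds (top 110 uM) 30 min RT, beads 20 min dark.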
# JMJD2A Tudor – inhibitors of human JMJD2A Tudor domain; O75164; AlphaScreen JMJD2A-Tudor / H3K4me3 peptide binding; Potency, µM (doses to about 114 µM), without a hit: at the top dose activity change, negative = inhibition, actives largely listed as inhibitors; hit rate 4.4% among 390,000; AID 504339; note: % is set by controls: 0 for no effect and ±100 for the full control effect; nearly all actives have a fitted effect of over 50% in size
# HP1b chromo inh – blocks HP1-beta chromodomain binding to methylated histone tails; hit rate 0.56% among 390,000; AlphaScreen HP1-beta / biotin-H3K9me3 peptide binding; Potency, µM (titrated, usually from 114 µM), inactives show top-dose activity change, negative = inhibition, hits mostly inhibitors; note: nearly all actives have a fitted effect of over 70% in size
#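 Compound inhibition of the preformed complex between 50 nM HP1-beta and 50 nM biotinylated H3K9me3 peptide was read by AlphaScreen. Buffer was PBS pH 7.4 with 0.01% Tween-20. Incubations ran 30 min at room temperature, with 10 ug/mL donor/acceptor beads.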
# The depositor's hits bear a star; ? = inconclusive; . = not tested or not shown; [ ] = dose if it differs, or a comment. Calls come from the whole dose curve; as a rule, active = well fitted curve in the direction sought with a large enough effect; inconclusive = small, poorly fitted or top-dose-only effect, or another doubt; inactive = no such curve, though single readings can be large; an effect the other way counts as inactive or inconclusive. Potency is the fitted concentration of half-maximal effect.
SMILES,Sfp inh,ALOX12 inh,G9a block,BAZ2B inh,JMJD2A Tudor,HP1b chromo inh
O=C(N[C@H](c1cccs1)C1CC(O)C1)c1n[nH]c2c1COCC2 (some centres undefined),.,52%,.,.,.,.
CC(C)CNC(=O)COc1ccc2c(C(C)C)cc(=O)oc2c1,.,5%,.,.,.,.
C/C(=C(/CCO)SSCC1CCCO1)N(C=O)Cc1cnc(C)nc1N (centres undefined),.,-21%,13µM*,6%,-16%,55%
CCOC(=O)c1c(-c2ccc(C)cc2)csc1NC(=O)C1CCCO1 (centres undefined),-14%,-5%,-1%[59 µM],5%,26%,66%
Fc1c(F)c(F)c(N=Cc2ccsc2)c(F)c1F,.,2%,.,.,.,.
COc1cc(OC)c2c(C)c(CC(=O)NCc3ccc4c(c3)OCO4)c(=O)oc2c1,.,-6%,.,.,.,.
CCc1ccccc1NC(=O)CSc1ncc(S(=O)(=O)c2ccc(C(C)C)cc2)c(N)n1,.,-3%,-7%[59 µM],3%,20µM*,18%
CC(=O)c1ccc(NC(=O)CC2Nc3cccc4cccc(c34)NC2=O)cc1 (centres undefined),50µM*,?,?,?,?,-9%
COc1ccccc1/C=N/n1cnnc1,1%,117%[57.4 µM],?,-2%,-6%,36%
COc1ccc(NC2C[C@H]3CCCC(=O)N4CC[C@@H](C2)[C@@H]34)cc1 (some centres undefined),-8%,.,40µM*,.,.,.
CCOc1ccc2c(n1)CCN(C(=O)c1ccoc1)C2,.,7%,.,.,.,.
COc1ccc(C(=O)NC(=S)Nc2cccc(S(=O)(=O)N3CCOCC3)c2)cc1,8%,28µM*,5%,-17%,-21%,0%
C/C(=N\Nc1ccccc1)c1cccc([N+](=O)[O-])c1,.,6.3µM*,.,.,.,.
O=C(O)/C=C/c1cccnc1,7%,-28%,16%[59 µM],-3%,-3%,27%
COc1ccc(CNC(=O)C(C#N)c2nc3ccccc3nc2N2CCCC2)cc1 (centres undefined),0%,487%,-1%[59 µM],-8%,-9%,19%
COc1cccc(CNCC(=O)Nc2ccc(N3CCOCC3)cc2)c1,-18%,-15%,3.5µM*,50µM*,25µM*,?
COc1ccccc1N1CCN(C(=O)c2ccc([N+](=O)[O-])s2)CC1,2%,7%,45µM*,-5%,-20%,-4%
CCCCC1Cc2[nH]c(=S)[nH]c(=O)c2C(c2ccc(C(C)C)cc2)O1 (centres undefined),.,40µM*,.,.,.,.
O=C(N[C@@H](Cc1ccccc1)C(=O)CCl)OCc1ccccc1,.,-21%,15µM*,4%,-9%,55%
Cc1ccc(NC(=O)C(=O)NCCN2CCN(C(=O)c3ccc(C(C)(C)C)cc3)CC2)cc1,.,10%,.,.,.,.
Cc1ccc(S(=O)(=O)N(CC(=O)N2CCCC2)c2cccc(Cl)c2)cc1,.,-8%,.,.,.,.

# High-throughput results deposited in PubChem by National Center for Advancing Translational Sciences (NCATS).
